This note sets out measurements from PubChem BioAssay (NCI).

Compounds without any hit were thinned out: in the full panel of roughly 83,000, 20% have a hit.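 Testing used 96-well plates and a 48-hour single-concentration exposure. Example: -40 means 40% of the starting cells died.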 Unmarked numbers belong to inactive results. The source made the active and inactive calls. Rule for the calls: active = growth percent below 10; inactive = the rest.

What all share (assay): NCI-60 one-dose screen, 48 h (100 = growth as untreated, 0 = no growth, -100 = all killed)
One experiment relates to T-47D breast. Conditions: 10 µM.
The test system of another experiment is BT-549 breast. Conditions: 10 µM unless noted.
For another experiment, the system named is MDA-MB-435 melanoma. Conditions: 10 µM unless noted.
A further experiment concerns SW-620 colon. Particulars: 10 µM unless noted.
For the next experiment, the system named is MCF7 breast. Particulars: 10 µM unless noted.
For another experiment, the system named is HCT-116 colon. Conditions: 10 µM unless noted.
For another experiment, the system named is KM12 colon. Particulars: 10 µM unless noted.
The test system of a further experiment is HCC-2998 colon. Particulars: 10 µM unless noted.

With `COc1ccc(Sc2ccc3[nH]c(=O)nc(N)c3c2)cc1`, the growth is 94.3% in the experiment with T-47D breast; 98.9% in the experiment on BT-549 breast; 99.8% with MDA-MB-435 melanoma; 101% in the experiment with SW-620 colon; 100% in the experiment on MCF7 breast; 99.9% in the experiment with HCT-116 colon. Besides, the growth in the experiment with KM12 colon is 108%.

In the case of `C=CC[P+](c1ccccc1)(c1ccccc1)c1ccccc1`, the growth is 16.5% in the experiment with T-47D breast; 47.5% with BT-549 breast; 32.3% in the experiment with MDA-MB-435 melanoma; 79.7% in the experiment with SW-620 colon; 27.2% in the experiment on MCF7 breast; 36.7% in the experiment on HCT-116 colon. Besides, the growth in the experiment on HCC-2998 colon is 51.7%; in the experiment on KM12 colon it was 31.3%.

For `O=c1oc2ccccc2cc1-c1csc(N=Nc2c(O)[nH]c3ccc(Cl)cc23)n1`, the growth in the experiment with T-47D breast is 98.8%; in the experiment on BT-549 breast, 99%; in the experiment with MDA-MB-435 melanoma, 98.9%; in the experiment on SW-620 colon, 103%; in the experiment on MCF7 breast, 93.5%; in the experiment on HCT-116 colon it was 107%. In addition, the growth in the experiment on HCC-2998 colon was 104%; in the experiment on KM12 colon it was 108%.

With `COc1ccc(-c2nn(-c3ccc(NC(=O)c4ccc(Cl)c(Cl)c4)cc3)cc2-c2ccncc2)cc1Cl`, the growth with T-47D breast was 64.9%; with BT-549 breast, 42.8%; in the experiment with MDA-MB-435 melanoma, 54.3%; in the experiment on SW-620 colon, 32.1%; in the experiment with MCF7 breast, 31.5%; in the experiment with HCT-116 colon, 23.2%. Moreover, in the experiment with KM12 colon, the growth is 5.24% (active).

Regarding `Cn1cc(C(=O)NCCC(=N)N)cc1NC(=O)CN=C(N)N`, the growth is 110% in the experiment with T-47D breast; 99.9% in the experiment on BT-549 breast; 111% in the experiment with MDA-MB-435 melanoma; 106% in the experiment with SW-620 colon; 111% in the experiment with MCF7 breast; 92.6% with HCT-116 colon. Besides, the values for the growth in the experiment on HCC-2998 colon and with KM12 colon were 88.6% and 104%, respectively.

Take `CC1SC(c2cccc(Oc3ccccc3)c2)N(CCc2cccs2)C1=O` (configuration not stated): the growth with T-47D breast was 0.211% (active); with BT-549 breast, -69.2% (active); with MDA-MB-435 melanoma, -43.1% (active); in the experiment on SW-620 colon, -3.96% (active); in the experiment with MCF7 breast, -0.665% (active); in the experiment with HCT-116 colon, -85.6% (active). In addition, the growth is -32.9% (active) in the experiment on HCC-2998 colon and -25.2% (active) in the experiment with KM12 colon.

With `CCCCCn1c(=N)n(CC(O)COc2cccc(C)c2)c2ccccc21` (configuration not stated), the growth in the experiment with T-47D breast is -0.186% (active); with BT-549 breast, -16.9% (active); with MDA-MB-435 melanoma, 6.94% (active); in the experiment on SW-620 colon it was 10.8%; with MCF7 breast, 7.34% (active); with HCT-116 colon, 11%. In addition, the growth in the experiment with KM12 colon was 6.37% (active).

Regarding `CN1CCN(c2nc(-c3ccncc3)nc3sc4c(c23)CCCCCC4)CC1`, the growth in the experiment with T-47D breast is 90.9%; in the experiment with BT-549 breast, 44.3%; in the experiment with MDA-MB-435 melanoma, 77.7%; with SW-620 colon it was 77.1%; in the experiment with MCF7 breast, 60.6%; with HCT-116 colon it was 56.5%. Also, the values for the growth in the experiment on HCC-2998 colon and in the experiment with KM12 colon were 37.4% and 90.9%, respectively.

Take `O=C(COc1cccc(/C=C2\COc3ccccc3C2=O)c1)c1ccccc1`: the growth is 75.3% with T-47D breast; 45.5% with BT-549 breast; 43.1% with MDA-MB-435 melanoma; -81.7% (active) in the experiment on SW-620 colon; 7.63% (active) in the experiment with MCF7 breast; 3.67% (active) in the experiment on HCT-116 colon. Further, in the experiment with KM12 colon, the growth was 31.6%.

With `O=C1CN2CCC1C/C2=C\c1ccnc2c(Cl)cccc12` (configuration not stated), the growth was 93.6% in the experiment on T-47D breast; 108% in the experiment with BT-549 breast; 101% with MDA-MB-435 melanoma; 101% in the experiment on SW-620 colon; 45.7% in the experiment with MCF7 breast; 98.5% with HCT-116 colon. Moreover, the growth in the experiment on HCC-2998 colon is 102%; with KM12 colon it was 101%.

`CC(=O)Nc1ccc(S(=O)(=O)N/N=C\c2ccc(Cl)c(Cl)c2)cc1`: the growth with T-47D breast is 86.7%; in the experiment on BT-549 breast, 99.7%; in the experiment with MDA-MB-435 melanoma, 105%; with SW-620 colon, 99.7%; in the experiment with MCF7 breast, 95.6%; in the experiment on HCT-116 colon it was 101%. In addition, in the experiment on KM12 colon, the growth is 107%.

`COc1cc2oc(-c3ccc(O)cc3)cc(=O)c2c(O)c1I`: the growth with T-47D breast is 93.1%; in the experiment with BT-549 breast, 96.2%; with MDA-MB-435 melanoma it was 101%; in the experiment on SW-620 colon, 109%; in the experiment with MCF7 breast, 79%; in the experiment with HCT-116 colon, 104%. For the same molecule, the growth with HCC-2998 colon was 105%; with KM12 colon, 96.5%.

`O=C1NC(=O)C2(CCCC2C(=O)O)N1` (configuration not stated): the growth was 106% in the experiment on T-47D breast; 102% with BT-549 breast; 105% with MDA-MB-435 melanoma; 108% in the experiment with SW-620 colon; 96.2% in the experiment on MCF7 breast; 98.4% in the experiment on HCT-116 colon. Further, the growth in the experiment on HCC-2998 colon is 100%; in the experiment with KM12 colon, 113%.

Consider `O=c1oc2ccccc2cc1-c1csc(N=Nc2c(O)[nH]c3ccc(Br)cc23)n1`, for which the growth was 107% in the experiment on T-47D breast; 102% in the experiment on BT-549 breast; 98.8% with MDA-MB-435 melanoma; 103% in the experiment on SW-620 colon; 94% with MCF7 breast; 98.1% with HCT-116 colon. For the same molecule, the growth was 102% in the experiment with HCC-2998 colon and 103% in the experiment with KM12 colon.

As for `Cc1ccc(S(=O)(=O)c2ccc3[nH]c(=O)[nH]c(=O)c3c2)cc1`, the growth in the experiment on T-47D breast was 90.9%; in the experiment with BT-549 breast, 92.4%; with MDA-MB-435 melanoma it was 116%; in the experiment with SW-620 colon, 105%; in the experiment with MCF7 breast, 91.5%; in the experiment on HCT-116 colon it was 90.9%. The growth with KM12 colon is 106%.

For `COc1ccc2nc(-n3nc(C)cc3C)c(-n3nc(C)cc3C)nc2c1`, the growth in the experiment on T-47D breast was 105%; with BT-549 breast it was 104%; with MDA-MB-435 melanoma, 102%; in the experiment with SW-620 colon it was 107%; in the experiment with MCF7 breast it was 109%; with HCT-116 colon, 96%. Further, the growth in the experiment with HCC-2998 colon is 89.8%; in the experiment on KM12 colon it was 116%.
